# Measurements as given in PubChem BioAssay (Tox21).
# A number with no mark means an inactive call. Results filed as inconclusive are left out. Where a call stands in place of a potency, no number is given. The source made the active and inactive calls. Unless noted, calls come from the whole dose curve; as a rule, active = well fitted curve in the direction sought with a large enough effect in the repeat runs; inconclusive = weak or mixed curves; inactive = no such curve, though single readings can be large; an effect the other way counts as inactive or inconclusive.
# Experiments:
# [1] = molecular target: Progesterone receptor (Homo sapiens) (UniProt P06401); assay: qHTS assay to identify small molecule agonists of the progesterone receptor (PR) signaling pathway (AID 1346784; calls by dose curve; note: nearly all actives have a fitted effect of over 30% in size)
# Progesterone receptor (Homo sapiens), sequence (P06401 whole entry, looked up): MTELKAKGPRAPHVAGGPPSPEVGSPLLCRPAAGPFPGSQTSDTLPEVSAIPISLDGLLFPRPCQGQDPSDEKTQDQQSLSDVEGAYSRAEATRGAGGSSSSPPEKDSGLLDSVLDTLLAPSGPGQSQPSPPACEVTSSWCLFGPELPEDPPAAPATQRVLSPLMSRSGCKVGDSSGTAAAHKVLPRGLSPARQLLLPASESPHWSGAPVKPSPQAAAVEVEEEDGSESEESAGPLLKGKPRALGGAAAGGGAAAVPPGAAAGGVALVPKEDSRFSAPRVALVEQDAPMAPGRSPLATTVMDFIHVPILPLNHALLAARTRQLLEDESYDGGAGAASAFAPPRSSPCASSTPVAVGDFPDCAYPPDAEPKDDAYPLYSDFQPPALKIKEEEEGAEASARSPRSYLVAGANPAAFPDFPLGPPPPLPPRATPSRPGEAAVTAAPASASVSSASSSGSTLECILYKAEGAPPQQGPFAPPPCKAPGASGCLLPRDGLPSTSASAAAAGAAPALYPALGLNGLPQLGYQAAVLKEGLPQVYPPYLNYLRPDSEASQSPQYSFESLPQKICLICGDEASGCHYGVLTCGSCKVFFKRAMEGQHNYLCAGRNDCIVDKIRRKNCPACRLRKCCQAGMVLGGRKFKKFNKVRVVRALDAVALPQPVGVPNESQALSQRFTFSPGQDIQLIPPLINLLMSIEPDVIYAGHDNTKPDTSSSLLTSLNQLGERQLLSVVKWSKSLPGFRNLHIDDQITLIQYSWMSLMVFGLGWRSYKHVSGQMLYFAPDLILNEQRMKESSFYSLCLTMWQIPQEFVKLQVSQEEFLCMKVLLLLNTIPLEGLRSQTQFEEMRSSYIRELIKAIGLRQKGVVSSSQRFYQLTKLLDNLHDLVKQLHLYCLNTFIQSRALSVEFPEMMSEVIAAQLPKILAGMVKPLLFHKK
# Outline: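 PR-UAS-bla HEK 293T cells carrying a UAS-driven beta-lactamase reporter were seeded in medium with 2% charcoal-stripped FBS, preincubated 6 hr at 37C, then exposed to compounds in DMSO for 16 hr; agonism was read by LiveBLAzer B/G FRET fluorescence.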
# [2] = qHTS assay to identify small molecule agonists of the progesterone receptor (PR) signaling pathway - cell viability counter screen (AID 1346799; calls by dose curve; note: nearly all actives have a fitted effect of over 45% in size; note: potency is the fitted concentration of half-maximal effect)
# Outline: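 PR-UAS-bla HEK293T cells, 3,000 per well in medium with 2% charcoal-stripped FBS, were preincubated 6 hr at 37C, then exposed to compounds for 16 hr; viability was read as CellTiter-Glo luminescence after 30 min at room temperature.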
# [3] = qHTS assay to identify small molecule antagonists of the TGF-beta/Smad signaling pathway - cell viability counter screen (AID 1346824); note: nearly all actives have a fitted effect of over 50% in size
# Outline: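 SBE-bla HEK 293T cells were plated overnight at 37 C, then given compounds in DMSO plus TGF-beta1 (added as 0.25 ng/mL solution) for 5 hr. After the bla read, CellTiter-Glo was added to the same wells and luminescence read after 30 min at room temperature.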
# [4] = qHTS assay to identify small molecule agonists of the TGF-beta/Smad signaling pathway - cell viability counter screen (AID 1346829); note: top concentration of the series differs between compounds; nearly all actives have a fitted effect of over 45% in size
# Outline: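 Compound-treated SBE-bla HEK 293T cells (5 hr, 37 C) were assessed for viability with CellTiter-Glo in parallel with the reporter read.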
# [5] = qHTS assay to identify small molecule agonists of the TGF-beta/Smad signaling pathway (AID 1346859; active = well fitted activation curve with a large enough effect in the signal ratio in the repeat runs, not every such curve was filed as active; the % refers to the signal ratio; note: series mostly up to about 77 µM)
# Outline: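 HEK 293T cells stably carrying a beta-lactamase reporter driven by the Smad binding element were seeded overnight, exposed to DMSO-dissolved compounds for 5 hr at 37 C, 5% CO2, then loaded with FRET substrate for 2 hr at room temperature.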
# [6] = molecular target: Thyrotropin-releasing hormone receptor (Homo sapiens) (UniProt P34981); assay: qHTS assay to identify small molecule antagonists of the thyrotropin-releasing hormone receptor (TRHR) signaling pathway (AID 1346877; active = well fitted inhibition curve with a large enough effect in the repeat runs, not every such curve was filed as active; note: series mostly up to about 51 µM)
# Thyrotropin-releasing hormone receptor (Homo sapiens), sequence (P34981 whole entry, looked up): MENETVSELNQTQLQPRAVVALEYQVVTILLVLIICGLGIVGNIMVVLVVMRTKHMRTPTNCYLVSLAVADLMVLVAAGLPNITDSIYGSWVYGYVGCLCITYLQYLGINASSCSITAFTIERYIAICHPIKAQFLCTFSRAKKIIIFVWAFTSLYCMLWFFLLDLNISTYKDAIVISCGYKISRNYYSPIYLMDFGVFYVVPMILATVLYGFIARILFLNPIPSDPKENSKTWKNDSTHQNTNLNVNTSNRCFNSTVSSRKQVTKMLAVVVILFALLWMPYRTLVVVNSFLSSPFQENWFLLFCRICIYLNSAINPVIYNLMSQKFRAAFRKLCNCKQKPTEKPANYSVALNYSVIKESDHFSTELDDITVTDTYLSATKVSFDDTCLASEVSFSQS
# Outline: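 Cells (TRHR-HEK293) are plated and kept 18 h at 37 °C/5% CO2. A calcium-sensitive dye is added for 2 h, compound follows for 5 min at room temperature, and TRH is then given at 1 nM final.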
# [7] = molecular target: Thyrotropin-releasing hormone receptor (Homo sapiens) (UniProt P34981); assay: qHTS assay to identify small molecule agonists of the thyrotropin-releasing hormone receptor (TRHR) signaling pathway (AID 1346891; calls by dose curve; note: potency is the fitted concentration of half-maximal effect; for activation: series mostly up to about 58 µM)
# Outline: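 TRHR-expressing HEK293 cells were plated 18 h at 37 °C/5% CO2, loaded with calcium dye 2 h at 37 °C, then given compound in DMSO; fluorescence was read kinetically for 3 min at 1 s intervals.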
# [8] = Human pregnane X receptor (PXR) small molecule agonists, qHTS cell viability counter screen (AID 1346977); note: nearly all actives have a fitted effect of over 50% in size; note: potency is the fitted concentration of half-maximal effect
# Outline: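 PXR-Luc HepG2 cells in medium with 5% charcoal-stripped FBS were pre-incubated 5hr, then exposed to compounds for 24hr at 37C. Viability was read in the same wells by CellTiter-Fluor fluorescence, reagent added after 23hr with a 1hr incubation.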
# [9] = qHTS assay to identify small molecule antagonists of the progesterone receptor (PR) signaling pathway - cell viability counter screen (AID 1346798); note: nearly all actives have a fitted effect of over 50% in size; note: potency is the fitted concentration of half-maximal effect; for activity change, negative = cytotoxicity: series mostly up to about 92 µM
# Outline: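 PR-UAS-bla HEK293T cells in medium with 2% charcoal-stripped FBS were treated with compounds plus R5020 for 16 hr at 37C. Cell viability was then read by CellTiter-Glo luminescence after 30 min at room temperature in the same wells.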
# [10] = molecular target: Progesterone receptor (Homo sapiens) (UniProt P06401); assay: qHTS assay to identify small molecule antagonists of the progesterone receptor (PR) signaling pathway (AID 1346795; active = well fitted inhibition curve with a large enough effect in the signal ratio in the repeat runs, not every such curve was filed as active; the % refers to the signal ratio; note: potency is the fitted concentration of half-maximal effect)
# Outline: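 PR-UAS-bla HEK293T cells carrying a UAS-driven beta-lactamase reporter were plated in medium with 2% charcoal-stripped FBS and rested 6 hr at 37C. Compounds were added with 1 nM R5020 (final) for 16 hr, then FRET substrate loaded 2 hr at room temperature.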
compound,measurement,setting,value
CCCCCCCCCCCCCCOS(=O)(=O)O,Potency,[1],inactive
same,Potency,[2],30.6 µM (active)
same,Potency,[3],inactive
same,outcome,[4],inactive
same,Potency,[5],inactive
same,outcome,[6],inactive
same,Potency,[7],inactive
same,Potency,[8],inactive
O[C@@H](COc1cccc2ncccc12)CN1CCN(C2c3ccccc3[C@@H]3[C@H](c4ccccc42)C3(F)F)CC1 (stereo partly drawn),Potency,[1],inactive
same,Potency,[9],inactive
same,Potency,[3],inactive
same,outcome,[4],inactive
same,Potency,[5],inactive
same,outcome,[6],inactive
same,Potency,[7],inactive
same,Potency,[8],23.7 µM (active)
CCCNCC(O)COc1ccccc1C(=O)CCc1ccccc1 (stereo not drawn),Potency,[1],inactive
same,Potency,[9],inactive
same,Potency,[3],inactive
same,outcome,[4],inactive
same,Potency,[5],inactive
same,outcome,[6],inactive
same,Potency,[7],inactive
same,Potency,[8],29.8 µM (active)
CC(C)Nc1ccc(NC(C)C)c2c1C(=O)c1ccccc1C2=O,Potency,[1],inactive
same,Potency,[2],inactive
same,outcome,[4],inactive
same,Potency,[5],inactive
same,Potency,[8],14.2 µM (active)
CC1=CCCC(C)(C)C12CCC(C)O2 (stereo not drawn),Potency,[10],inactive
same,Potency,[9],inactive
same,Potency,[2],inactive
same,Potency,[3],inactive
same,outcome,[4],inactive
same,Potency,[5],inactive
same,outcome,[6],inactive
same,Potency,[7],inactive
COc1cc(C(=O)OCCCN2CCCN(CCCOC(=O)c3cc(OC)c(OC)c(OC)c3)CC2)cc(OC)c1OC,Potency,[10],inactive
same,Potency,[9],inactive
same,Potency,[2],inactive
same,Potency,[3],inactive
same,outcome,[4],inactive
same,Potency,[5],inactive
same,outcome,[6],inactive
same,Potency,[7],inactive
O=C1OC(=O)C2C3C=CC(C3)C12 (stereo not drawn),Potency,[10],inactive
same,Potency,[9],inactive
same,Potency,[3],inactive
same,outcome,[4],inactive
same,Potency,[5],inactive
same,outcome,[6],inactive
same,Potency,[7],inactive
same,Potency,[8],inactive
CCC(C)O (stereo not drawn),Potency,[10],inactive
same,Potency,[9],inactive
same,Potency,[3],inactive
same,outcome,[4],inactive
same,Potency,[5],inactive
same,outcome,[6],inactive
same,Potency,[7],inactive
same,Potency,[8],inactive
C=CC(=O)OCCOCCOCCOCCOC(=O)C=C,Potency,[1],inactive
same,outcome,[4],inactive
same,Potency,[5],inactive
same,outcome,[6],inactive
same,Potency,[7],inactive
CCCCC1=NC2(CCCC2)C(=O)N1Cc1ccc(-c2ccccc2-c2nn[nH]n2)cc1,Potency,[10],inactive
same,Potency,[9],inactive
same,Potency,[2],inactive
same,Potency,[3],inactive
same,outcome,[4],inactive
same,Potency,[5],inactive
same,Potency,[8],inactive
CCN(CC)CCOC(=O)C(Cc1cccc2ccccc12)CC1CCCO1 (stereo not drawn),Potency,[10],inactive
same,Potency,[9],inactive
same,Potency,[3],inactive
same,outcome,[4],inactive
same,Potency,[5],inactive
same,outcome,[6],inactive
same,Potency,[7],inactive
COC(=O)C1=C(C)NC(COC(N)=O)=C(C(=O)OC(C)C)C1c1cccc(Cl)c1Cl (stereo not drawn),Potency,[1],inactive
same,Potency,[3],inactive
same,outcome,[4],inactive
same,Potency,[8],inactive
CCN(CC)CCNC(=O)c1cc(Br)c(N)cc1OC,Potency,[10],inactive
same,Potency,[9],inactive
same,Potency,[2],inactive
same,Potency,[3],inactive
same,outcome,[4],inactive
same,Potency,[5],inactive
same,outcome,[6],inactive
same,Potency,[7],inactive
same,Potency,[8],inactive
Cc1oc2c(NC(=O)c3c(Cl)cccc3Cl)cccc2c1C(C)(C)O,Potency,[10],24.3 µM (active)
same,Potency,[9],inactive
same,Potency,[3],inactive
same,outcome,[4],inactive
same,Potency,[5],inactive
same,outcome,[6],inactive
same,Potency,[7],inactive
Cc1ccccc1S(=O)(=O)O,Potency,[10],inactive
same,Potency,[9],inactive
same,Potency,[2],inactive
same,Potency,[3],inactive
same,outcome,[4],inactive
same,Potency,[5],inactive
same,outcome,[6],inactive
same,Potency,[7],inactive
O=CC1CC=CCC1 (stereo not drawn),Potency,[10],inactive
same,Potency,[9],inactive
same,Potency,[2],inactive
same,Potency,[3],inactive
same,outcome,[4],inactive
same,Potency,[5],inactive
same,outcome,[6],inactive
same,Potency,[7],inactive
CCCCCCCCCCCCCCCCCCOS(=O)(=O)O,Potency,[10],inactive
same,Potency,[9],54.5 µM (active)
same,Potency,[2],48.6 µM (active)
same,Potency,[3],inactive
same,outcome,[4],inactive
same,Potency,[5],inactive
same,outcome,[6],inactive
same,Potency,[7],inactive
COCCCN1CCC(NC(=O)c2cc(Cl)c(N)c3c2OCC3)CC1,Potency,[10],inactive
same,Potency,[9],inactive
same,Potency,[2],inactive
same,Potency,[3],inactive
same,outcome,[4],inactive
same,Potency,[5],inactive
same,Potency,[8],inactive
CCCCCCCC/C=C\CCCCCCCC(=O)OCC,Potency,[10],inactive
same,Potency,[9],inactive
same,Potency,[3],inactive
same,outcome,[4],inactive
same,Potency,[5],inactive
same,outcome,[6],inactive
same,Potency,[7],inactive
CCN(CC)c1ccc2c(-c3ccccc3C(=O)O)c3ccc(=[N+](CC)CC)cc-3oc2c1,Potency,[10],inactive
same,Potency,[9],inactive
same,Potency,[3],inactive
same,outcome,[4],inactive
same,Potency,[5],inactive
same,outcome,[6],inactive
same,Potency,[7],34.7 µM (active)
same,Potency,[8],4.86 µM (active)
COC(=O)c1ccc(I)cc1S(=O)(=O)NC(=O)Nc1nc(C)nc(OC)n1,Potency,[10],inactive
same,Potency,[9],inactive
same,Potency,[2],inactive
same,Potency,[3],inactive
same,outcome,[4],inactive
same,Potency,[5],inactive
same,outcome,[6],inactive
same,Potency,[7],inactive
OCCN1CCN(CCCN2c3ccccc3C=Cc3ccccc32)CC1,Potency,[10],inactive
same,Potency,[9],inactive
same,Potency,[3],inactive
same,outcome,[4],inactive
same,Potency,[5],inactive
CCOC(=O)c1cccnc1,Potency,[10],inactive
same,Potency,[9],inactive
same,Potency,[2],inactive
same,Potency,[3],inactive
same,outcome,[4],inactive
same,Potency,[5],inactive
same,outcome,[6],inactive
same,Potency,[7],inactive
same,Potency,[8],inactive
CCCCCCc1ccc(-c2ccc(C#N)cc2)cc1,Potency,[10],21.3 µM (active)
same,Potency,[9],inactive
same,Potency,[3],inactive
same,outcome,[4],inactive
same,Potency,[5],inactive
CCCCCCCC#N,Potency,[10],inactive
same,Potency,[9],inactive
same,Potency,[3],inactive
same,outcome,[4],inactive
same,Potency,[5],inactive
same,outcome,[6],inactive
same,Potency,[7],inactive
CN(C)CCN(Cc1ccsc1)c1ccccn1,Potency,[10],inactive
same,Potency,[9],inactive
same,Potency,[2],inactive
same,Potency,[3],inactive
same,outcome,[4],inactive
same,Potency,[5],inactive
same,outcome,[6],inactive
same,Potency,[7],inactive
same,Potency,[8],inactive
CN(C)c1ccc(/C=C/c2ccc([N+](=O)[O-])cc2)cc1,"activity change, negative = inhibition",[10],-17.2% [at 8.39 µM]
same,"activity change, negative = cytotoxicity",[9],-5% [at 8.39 µM]
same,"activity change, negative = cytotoxicity",[2],-0.149% [at 8.39 µM]
same,"viability change, negative = cytotoxic",[3],-3.22% [at 6.97 µM]
same,"activity change, negative = cytotoxicity",[4],8.79% [at 6.97 µM]
same,activation,[5],-9.78% [at 6.97 µM]
same,"activity, negative = inhibition",[6],-0.61% [at 4.65 µM]
same,activation,[7],0.993% [at 5.23 µM]
same,"activity change, negative = cytotoxicity",[8],-0.583% [at 8.39 µM]
CCOCC(O)COc1ccc(NC(=O)CC[S+](C)C)cc1 (stereo not drawn),Potency,[10],inactive
same,Potency,[9],inactive
same,Potency,[2],inactive
same,Potency,[3],inactive
same,outcome,[4],inactive
same,Potency,[5],inactive
same,outcome,[6],inactive
same,Potency,[7],inactive
same,Potency,[8],inactive
C1CCCNCCC1,Potency,[10],inactive
same,Potency,[9],inactive
same,Potency,[2],inactive
same,Potency,[3],inactive
same,outcome,[4],inactive
same,Potency,[5],inactive
same,Potency,[8],inactive
Cc1ncc(CO)c(C=O)c1O,Potency,[10],inactive
same,Potency,[9],inactive
same,Potency,[2],inactive
same,Potency,[3],inactive
same,outcome,[4],inactive
same,Potency,[5],inactive
same,outcome,[6],inactive
same,Potency,[7],inactive
same,Potency,[8],inactive
CC1=CC[C@H](C(C)C)C=C1,Potency,[10],inactive
same,Potency,[9],inactive
same,Potency,[2],inactive
same,Potency,[3],inactive
same,outcome,[4],inactive
same,Potency,[5],inactive
same,Potency,[8],inactive
CNCCCCOc1ccccc1Cc1ccccc1,Potency,[10],26.6 µM (active)
same,Potency,[9],6.68 µM (active)
same,Potency,[2],6.68 µM (active)
same,Potency,[3],inactive
same,Potency,[5],inactive
same,outcome,[6],inactive
same,Potency,[7],inactive
same,Potency,[8],26.6 µM (active)
